Enrichment ratio data for 154 variants are collected here from a collection of fitness landscapes (doi:10.1126/science.1257360).

In all, about 140,000 sequences were measured (“enrichment ratio after two sorts for PhoP signalling”: median about 0, highest 2% from about 11 on). Many of the other results were omitted from the sample, so the highest values are more common in it than they were.

First the molecules themselves.
B1: PhoQ; a variant is named by its letters at X, in order, P23837 (parent)
chain: MKKLLRLFFPLSLRVRFLLATAAVVLVLSLAYGMVALIGYSVSFDKTTFRLLRGESNLFYTLAKWENNKLHVELPENIDKQSPTMTLIYDENGQLLWAQRDVPWLMKMIQPDWLKSNGFHEIEADVNDTSLLLSGDHSIQQQLQEVREDDDDAEMTHSVAVNVYPATSRMPKLTIVVVDTIPVELKSSYMVWSWFIYVLSANLLLVIPLLWVAAWWSLRPIEALAKEVRELEEHNRELLNPATTRELTSLVRNLNRLLKSERERYDKYRTTLTDLTHSLKTPLXXLQXXLRSLRSEKMSVSDAEPVMLEQISRISQQIGYYLHRASMRGGTLLSRELHPVAPLLDNLTSALNKVYQRKGVNISLDISPEISFVGEQNDFVEVMGNVLDNACKYCLEFVEISARQTDEHLYIVVEDDGPGIPLSKREVIFDRGQRVDTLRPGQGVGLAVAREITEQYEGKIVAGESMLGGARMEVIFGRQHSAPKDE

Variants of B1 are the subject of this assay. Nature of the assay: enrichment ratio after two sorts for PhoP signalling (ratio (wild type AVST 3.29)); higher = more functional. To be noted: with PhoP (E. coli).
With HPRS, the enrichment ratio was no more than 0.25.

SFMM: the enrichment ratio worked out at 0.454. EPTF: the enrichment ratio is no more than 0.25.

On to ATNR, for which the enrichment ratio is no more than 0.25. Under FVFQ stands no more than 0.25; under DMFY, no more than 0.25.

With NDFH, the enrichment ratio was no more than 0.25. As for YEAF, the figure is no more than 0.25. As for WSCA, the figure is no more than 0.25; as for AAPM, 4.08. On to AKMM, for which the enrichment ratio was determined as 30.4. Under AAMM stands 13; under AHMM, no more than 0.25; under ARMM, 5.29. As for AIMM, the figure is 35.5. Regarding APMM, the enrichment ratio was no more than 0.25. Under ADMM stands no more than 0.25. Under VRMM stands no more than 0.25; under AYMM, no more than 0.25.

For the variant ASMM, the enrichment ratio amounted to 41.3.

Consider IEAL, for which the enrichment ratio was no more than 0.25. As for NQSL, the figure is no more than 0.25. Under PQWK stands no more than 0.25. Under SKWQ stands no more than 0.25; under SPSH, no more than 0.25; under PVME, no more than 0.25.

On to TSKH, for which the enrichment ratio was no more than 0.25.

Take TVCE: the enrichment ratio was determined as 13.5. Under TVME stands 11.7; under KSSH, no more than 0.25; under TVCI, 0.444. Under TVHE stands no more than 0.25; under TSSH, 11.3; under HCSH, no more than 0.25. Under TVSH stands 15.9; under KCME, no more than 0.25. Regarding HTVK, the enrichment ratio is no more than 0.25. With KMRS, the enrichment ratio is no more than 0.25. Under IPKF stands no more than 0.25; under AQWL, no more than 0.25; under PAAR, no more than 0.25. Take LETM: the enrichment ratio is no more than 0.25. Under RMVY stands no more than 0.25; under NVCS, no more than 0.25; under SPCA, no more than 0.25. Under TVCA stands 14.5; under TVCS, 11.4. Under PVCA stands no more than 0.25; under PVCS, no more than 0.25. Take PKSQ: the enrichment ratio is no more than 0.25.

On to RQKT, for which the enrichment ratio was no more than 0.25.

Turning to IWNV, the enrichment ratio is no more than 0.25. Under LQKK stands no more than 0.25; under LFFM, no more than 0.25; under ITFY, no more than 0.25. For the variant WWLL, the enrichment ratio is no more than 0.25. Under SNAI stands 22. Under IQCS stands no more than 0.25. Under SFAI stands no more than 0.25. In the case of SQCS, the enrichment ratio stood at 14.7. Turning to SNNW, the enrichment ratio came to 1.31. Consider SNIF, for which the enrichment ratio is no more than 0.25.

With LNAI, the enrichment ratio was no more than 0.25. In the case of WQCS, the enrichment ratio was no more than 0.25. Regarding SNCS, the enrichment ratio worked out at 19.6.

With GFWW, the enrichment ratio is 1.03.

With LGGY, the enrichment ratio is no more than 0.25. Under ESVH stands no more than 0.25; under PMVM, no more than 0.25.

With KCTV, the enrichment ratio was no more than 0.25. As for TCTV, the figure is 12.6; as for KCTF, no more than 0.25.

Turning to LSTF, the enrichment ratio is no more than 0.25. In the case of GMTV, the enrichment ratio was 0.937. For the variant TCTF, the enrichment ratio came out at 12.4. Take LQSN: the enrichment ratio is no more than 0.25.

As for PMKC, the enrichment ratio was no more than 0.25. Under AKDL stands no more than 0.25; under NKTC, no more than 0.25; under MEFA, no more than 0.25. As for MKFC, the figure is no more than 0.25. Under MESC stands 10.2.

Regarding MEFC, the enrichment ratio is 12.8. As to MFTC, the enrichment ratio is no more than 0.25. As for METC, the figure is 45.8; as for LQYS, no more than 0.25; as for KENY, no more than 0.25. As to IMSK, the enrichment ratio was no more than 0.25. As for EIPN, the figure is no more than 0.25. As for TESG, the figure is 24.9; as for MESN, 7.39.

In the case of SRSG, the enrichment ratio is no more than 0.25. As for MRSG, the figure is no more than 0.25. Under PESG stands no more than 0.25; under TESN, 20.2; under SLSG, 11.8. As for PLSG, the figure is no more than 0.25. For NESG, the enrichment ratio is no more than 0.25. Under QESG stands 6.03; under MESG, 15.7.

For QESN, the enrichment ratio was 5.1. For the variant GKLS, the enrichment ratio was no more than 0.25.

As for SVRW, the enrichment ratio is no more than 0.25.

RDAA: the enrichment ratio is no more than 0.25. As for KNCK, the figure is no more than 0.25; as for VGMN, no more than 0.25; as for HWYH, no more than 0.25. As for IYMC, the figure is no more than 0.25; as for EKVI, no more than 0.25. As for HFDW, the figure is no more than 0.25; as for HAFN, no more than 0.25; as for EAES, no more than 0.25. In the case of FCSG, the enrichment ratio is no more than 0.25. Under SCSG stands 20.2. Under AESN stands 11; under KYSG, no more than 0.25.

With AKSG, the enrichment ratio was 5.13. Under AESG stands 25.4; under SESG, 28.9. Under STSG stands 8.56; under SQSG, 6.12. As for LITF, the figure is no more than 0.25. ATGN: the enrichment ratio was 3.43. Under GGVC stands no more than 0.25.

SNWR: the enrichment ratio was no more than 0.25. As for HEMR, the figure is no more than 0.25; as for SLVC, no more than 0.25; as for SNVG, 3.21.

On to SNVC, for which the enrichment ratio was 11.5. Under SNMH stands 11.9; under HEMI, 12.7; under TGVC, 16.8. For PGVC, the enrichment ratio is no more than 0.25. On to HEMV, for which the enrichment ratio was no more than 0.25. Under SNCH stands 7.35.

On to ANPD, for which the enrichment ratio was no more than 0.25. On to TGHW, for which the enrichment ratio is no more than 0.25. Under KVMG stands no more than 0.25; under IFMF, no more than 0.25. As for WNFI, the figure is no more than 0.25; as for ILYP, no more than 0.25; as for PDCM, no more than 0.25. For SNHE, the enrichment ratio was no more than 0.25. GNVG: the enrichment ratio was 2.06. Under SNFE stands no more than 0.25. Regarding SNMW, the enrichment ratio was 3.59. In the case of GNVC, the enrichment ratio was 11.6. Take GIVC: the enrichment ratio amounted to 4.3.

With SNME, the enrichment ratio was found to be 14.4. With SNMS, the enrichment ratio was 12. Under SNMD stands 1.49; under SNLW, 7.18; under SNMG, 12.5.

As for SNMA, the enrichment ratio came out at 7.05.
